D2 PAM-1: potentiates the human D2 dopamine receptor allosterically; P14416; AID 624464; DiscoveRx D2 beta-arrestin cells, luminescence, 90 min; 100% = 57 uM dopamine signal; hit rate 0.23% among 360,000; potentiation, % (concentration not given with the values); in the data active = potentiation above about 50%; inconclusive = mostly about 30% to 49%
Target sequence (P14416 whole entry, looked up): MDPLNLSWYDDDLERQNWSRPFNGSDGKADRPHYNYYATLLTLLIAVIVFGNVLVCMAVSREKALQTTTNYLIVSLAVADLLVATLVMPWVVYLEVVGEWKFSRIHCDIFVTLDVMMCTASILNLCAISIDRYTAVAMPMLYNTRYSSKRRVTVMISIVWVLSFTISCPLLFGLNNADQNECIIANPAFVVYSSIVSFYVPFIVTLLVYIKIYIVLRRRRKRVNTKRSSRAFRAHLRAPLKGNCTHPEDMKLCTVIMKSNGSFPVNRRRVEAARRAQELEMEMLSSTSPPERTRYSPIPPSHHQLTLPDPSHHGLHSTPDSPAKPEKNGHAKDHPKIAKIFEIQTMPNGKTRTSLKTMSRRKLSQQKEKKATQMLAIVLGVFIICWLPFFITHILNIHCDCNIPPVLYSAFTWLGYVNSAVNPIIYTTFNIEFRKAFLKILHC
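PathHunter D2 cells, attached overnight at 37 deg C, received compound in DMSO plus dopamine at EC20 (50 nM final) for 90 min at 37 deg C. Beta-arrestin recruitment was read as luminescence after 1 h with detection reagent at ambient temperature.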
D2 antag: antagonists of human D2 dopamine receptor; hit rate 2% among 340,000; HEK293 TREx D2 cells, calcium flux, dopamine EC80; P14416; inhibition, % at 10 µM; in the data active = inhibition above about 30%; inactive = below that, where a call was filed; also: 0% is about no effect
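Calcium flux kinetic readout in an inducible HEK293 TREx D2 line plated overnight at 30 C. After 180 s compound exposure, an EC80 dopamine challenge follows with another 180 s kinetic read to detect antagonism.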
D2 ag-1: human D2 receptor agonism in beta-arrestin assay; P14416; DiscoveRx PathHunter D2 beta-arrestin, luminescence, 90 min; 100% = 57 uM dopamine signal; activation, % (test concentration not listed); hit rate 0.084% among 360,000; AID 624465; in the data active = activation above about 40%; inconclusive = between about 15% and that limit
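DiscoveRx PathHunter D2 beta-arrestin cells (2,100/well) attached overnight, then compound-stimulated 90 min at 37 C in HBSS/10 mM HEPES/0.1% Tween-20 buffer; beta-galactosidase complementation read by luminescence after 1 h at ambient temperature. Dopamine 57 uM final (EC100) as control.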
D2 PAM-2: D2 dopamine receptor (human) potentiation; P14416; HEK293 T-REx D2, calcium flux, EC20 dopamine potentiation; potentiation, % at 10 µM; hit rate 0.34% among 340,000; AID 485347;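 active = potentiation over 3 SD above the plate norm, cut at about 30% in these data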; also: 0% is about no effect
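Potentiation of an EC20 dopamine calcium response is measured in a force-coupled, tetracycline-inducible Hek293 Trex D2 line. Compound-only kinetic reads over 180 s flag agonists before dopamine addition.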
D2 ag-2: agonists of human D2 dopamine receptor. P14416. HEK293 T-REx D2 cells, calcium flux agonist mode. activation, % at 2 µM. hit rate 0.53% among 340,000. AID 485358;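 active = activation over 3 SD above normal in the single-dose calcium agonist read, cut at about 30% in these data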; also: 0% is about no effect
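HEK293 Trex D2 cells, tetracycline-induced, o/n 30 C 5% CO2; no-wash Ca dye, RT 30–90 min; 10-cycle baseline, 23 nl cpd added, kinetic Ca read 180 s; agonist hits = positive Ca response.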
* marks the source's active call; other numbers are inactive results; ? = inconclusive; / = no result given. Compounds with a hit are over-represented: about 2.4% of the library has one in this group of screens.

SMILES | D2 PAM-1 | D2 antag | D2 ag-1 | D2 PAM-2 | D2 ag-2
O=C(CS(=O)(=O)Cc1ccccc1)Nc1ccc(Cl)cn1 | -8.2 | 51.9* | -1.7 | -0.3 | 0.6
c1ccc(CN2CCN(c3nc(-c4ccccc4)nc(-n4ccnc4)n3)CC2)cc1 | -32.6 | 3.7 | -3.9 | 7.7 | 0.0
CCN(CC1CCCN(CCc2cccc(F)c2)C1)C(=O)c1ccoc1C (stereo not drawn) | -51.1 | / | -3.2 | / | /
CC1=C(C(=O)Nc2cccc(C(F)(F)F)c2)C(c2ccccn2)n2ncnc2N1 (stereo not drawn) | / | / | / | -5.7 | 0.6
Cc1ccc(S(=O)(=O)CC(=O)c2ccc(C)c([N+](=O)[O-])c2)cc1 | -8.1 | 78.8* | 2.3 | 0.0 | 0.8
Cc1cc(N2CCN(C)CC2)nc2ccc(NC(=S)NCCCN3CCc4ccccc4C3)cc12 | -14.1 | 34.1* | -3.1 | -29.1 | 0.5
Cc1ccc(S(=O)(=O)N2CCOCC2)cc1NC(=O)COC(=O)Cc1ccccc1 | 4.5 | / | -1.1 | / | /
CC(C)Cc1nnc(NS(=O)(=O)c2ccccc2)s1 | -11.2 | / | -0.7 | / | /
COc1ccc(-c2onc3ccc(Br)cc23)cc1 | 100.2* | -1.2 | ? | 3.7 | 1.4
Cc1cccc(-c2nc(CSc3nc4c(c(=O)[nH]3)CCC4)c(C)o2)c1 | 7.7 | 43.4* | 8.3 | 7.5 | 0.2
Cc1ccc(/C=N/c2sc3c(c2C#N)CCC3)o1 | -17.4 | 9.0 | -2.2 | 7.6 | 2.5
NC[C@H]1O[C@H](O[C@H]2[C@H](O)[C@@H](O[C@H]3O[C@H](CO)[C@@H](O)[C@H](N)[C@H]3O)[C@H](N)C[C@@H]2N)[C@H](N)C[C@@H]1O | 5.9 | 36.9* | -1.8 | -3.5 | 1.9
CCc1ccc(CNC(=O)c2cnc3sc(N4CCOCC4)nn3c2=O)cc1 | / | / | / | 14.7 | 1.0
O=C(c1ccccc1F)N1CCN(Cc2ccccc2F)CC1 | -16.2 | -7.9 | -6.8 | 4.1 | 0.4
O=C(Nc1ccc(N2CCCCC2)cc1)c1cccnc1 | 11.8 | 33.9* | 3.0 | -7.7 | -0.2
COc1ccc(C(CNC(=O)CNC(=O)c2cccc(F)c2)N2CCOCC2)cc1 (stereo not drawn) | -10.0 | / | -3.9 | / | /
CSc1c(CC(=O)NCCO)n(C)c2ccccc12 | 2.3 | 1.9 | -0.3 | 2.6 | 0.2
CCN(CC)c1ccc2cc(-c3nc4ccccc4[nH]3)c(=O)oc2c1 | 17.0 | 76.3* | 5.3 | -13.5 | 104.2*
COc1ccc(S(=O)(=O)O/N=C2\CCSc3ccc(C)cc32)cc1 | 72.1* | -3.8 | 12.5 | 2.7 | -0.3
COc1cccc(CN2CCc3nc(N4CCN(c5ncccn5)CC4)ncc3C2)c1 | / | / | / | -24.6 | /
O=C1CSC(=Nc2cccc([N+](=O)[O-])c2)N1 | -11.4 | 42.8* | -6.2 | -6.1 | 1.0
COc1ccc(-c2cn[nH]c2-c2ccc(OCc3ccc([N+](=O)[O-])cc3)cc2O)cc1 | 52.3* | / | 11.9 | / | /
Cc1occc1C(=O)NNC(=O)c1ccccc1C(=O)O | -1.4 | 30.7* | -1.2 | -10.8 | -0.6
Cc1cc2nnc(SCC(=O)N3CCCCC3)n2c(N)n1 | -4.5 | 1.7 | -4.5 | 16.2 | 0.1
COc1ccc(C(CNC(=O)c2cc3c(s2)CCC(C)C3)N2CCOCC2)cc1 (stereo not drawn) | -4.9 | 20.5 | -3.0 | -26.5 | 0.1
SMILES | D2 PAM-1 | D2 antag | D2 ag-1 | D2 PAM-2 | D2 ag-2
CC(=O)Nc1ccccc1/C=C/c1ccc2c(C)ccc(O)c2n1 | -9.4 | 33.2* | 2.5 | 9.2 | 1.8
COc1ccc(OC)c(-c2cc(C(=O)NCc3ccc(Cl)cc3)no2)c1 | -19.1 | 62.0* | -2.6 | -12.8 | 1.2
COCCCNC(=O)C1C2C=CC3(CN(Cc4ccc(C)cc4)C(=O)C13)O2 (stereo not drawn) | -11.9 | 39.1* | -1.4 | 14.6 | 0.2
CCOC(=O)c1cc(CC)sc1NC(=O)COc1ccccc1C | / | / | / | -17.6 | -0.7
CCOc1ccccc1CNCc1c(C(=O)O)c(C)n(Cc2ccc(Cl)cc2)c1C | / | / | / | -6.1 | -0.3
O=C(NCCS(=O)(=O)N1CCCCCC1)c1ccc(F)cc1 | -2.9 | 8.4 | -5.2 | 0.0 | 0.8
COCCn1c(SCC(=O)c2ccc(F)cc2)nnc1C(C)C | -17.5 | 13.5 | -3.2 | 11.1 | -1.2
CC1Cc2nc(SCC(=O)OCc3ccccc3)n(C)c(=O)c2S1 (stereo not drawn) | -10.6 | -5.0 | -1.0 | 34.9* | -1.3
O=c1c([N+](=O)[O-])c(NCCN2CCCCCC2)c2ccccc2n1-c1ccccc1 | -4.1 | 48.8* | 2.1 | -20.0 | 0.1
O=C(O)CSCCc1ccccn1 | -3.8 | 52.8* | -1.6 | -18.9 | -1.4
COc1cc(-c2nc(Cn3nnc(C(=O)Nc4cc(C)cc(C)c4)c3C)c(C)o2)cc(OC)c1OC | / | / | / | 11.2 | 1.7
Cc1cc(Cl)ccc1OCC(=O)NCCCn1ccnc1 | -22.6 | 5.0 | 0.3 | -11.5 | -0.5
COc1cc(NC(=O)CSc2nc(-c3ccc(C(C)C)cc3)no2)cc(OC)c1 | / | / | / | 1.6 | 0.8
CN(C)c1ccc(CNn2cnnc2SCc2ccc(F)cc2)cc1 | -2.2 | -3.0 | 1.4 | 37.6* | -1.3
O=Cc1ccc(-c2cccs2)s1 | -18.5 | / | -1.1 | / | /
CC1=Nc2ccccc2/C1=C/c1nc(-c2ccc(C)s2)oc1O | -10.1 | / | -5.0 | / | /
CCCCOC(=O)/C=C/c1ccc(OC(=O)OC)c(OC(=O)OC)c1 | -8.7 | 73.5* | 3.3 | -4.4 | 0.3
CCn1cnc2cc(NC(=O)c3ccc(C)cc3)ccc21 | -5.9 | 31.5* | 3.0 | 4.0 | 0.5
O=c1[nH]c2ccccc2n1CCCN1CCN(C(c2ccccc2)c2ccccc2)CC1 | / | 83.8* | / | -27.1 | -0.5
CCOC(=O)c1[nH]c2c(c1Cc1ccccc1OC)C(=O)CC(c1ccc(OCC)cc1)C2 (stereo not drawn) | / | / | / | -7.2 | 0.3
Cc1ccc(/C=N/NC(=O)Cn2nnc(N)n2)cc1 | -11.2 | 41.0* | 1.1 | -4.1 | -0.1
O=S(=O)(Nc1ccccn1)c1ccc(Cl)c2ccccc12 | 1.4 | 30.6* | 1.6 | -1.6 | -0.9
Cc1cc(=O)n2nc(N3CCC(C(=O)NCc4ccco4)CC3)sc2n1 | -13.0 | -11.1 | -4.9 | -2.3 | -0.2
CN(C)c1ccc(N=Cc2nc(-c3ccccc3)oc2O)cc1 | 15.5 | / | -0.9 | / | /
CC1(C)S[C@@H]2[C@H](NC(=O)[C@H](N)c3ccccc3)C(=O)N2[C@H]1C(=O)O | 0.8 | -20.1 | -5.6 | 3.5 | 1.0
Cc1ccc(N(Cc2cccs2)C(=O)c2ccc(OC(C)C)cc2)cc1 | / | / | / | 11.8 | -1.9

Source: PubChem BioAssay (National Center for Advancing Translational Sciences (NCATS))
